# Test results: article PMC4336329 (PLoS ONE, 2015)
# About 14,000 (4.5%) of roughly 310,000 compounds showed an effect of 50% or more. Effects have a minus sign here. What follows is part of a selection rich in strong results, with near analogues and random picks from the rest.
# Biological target: human ether-à-go-go-related gene (hERG) potassium channel (human, UniProt Q12809)
# Assay: primary screen, population patch clamp on CHO cells stably expressing hERG; higher = less effect of the substance
# 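Also: peak tail current of the secondary pulse compared with the same well before compound.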
# human ether-à-go-go-related gene (hERG) potassium channel, sequence (Q12809 whole entry, looked up): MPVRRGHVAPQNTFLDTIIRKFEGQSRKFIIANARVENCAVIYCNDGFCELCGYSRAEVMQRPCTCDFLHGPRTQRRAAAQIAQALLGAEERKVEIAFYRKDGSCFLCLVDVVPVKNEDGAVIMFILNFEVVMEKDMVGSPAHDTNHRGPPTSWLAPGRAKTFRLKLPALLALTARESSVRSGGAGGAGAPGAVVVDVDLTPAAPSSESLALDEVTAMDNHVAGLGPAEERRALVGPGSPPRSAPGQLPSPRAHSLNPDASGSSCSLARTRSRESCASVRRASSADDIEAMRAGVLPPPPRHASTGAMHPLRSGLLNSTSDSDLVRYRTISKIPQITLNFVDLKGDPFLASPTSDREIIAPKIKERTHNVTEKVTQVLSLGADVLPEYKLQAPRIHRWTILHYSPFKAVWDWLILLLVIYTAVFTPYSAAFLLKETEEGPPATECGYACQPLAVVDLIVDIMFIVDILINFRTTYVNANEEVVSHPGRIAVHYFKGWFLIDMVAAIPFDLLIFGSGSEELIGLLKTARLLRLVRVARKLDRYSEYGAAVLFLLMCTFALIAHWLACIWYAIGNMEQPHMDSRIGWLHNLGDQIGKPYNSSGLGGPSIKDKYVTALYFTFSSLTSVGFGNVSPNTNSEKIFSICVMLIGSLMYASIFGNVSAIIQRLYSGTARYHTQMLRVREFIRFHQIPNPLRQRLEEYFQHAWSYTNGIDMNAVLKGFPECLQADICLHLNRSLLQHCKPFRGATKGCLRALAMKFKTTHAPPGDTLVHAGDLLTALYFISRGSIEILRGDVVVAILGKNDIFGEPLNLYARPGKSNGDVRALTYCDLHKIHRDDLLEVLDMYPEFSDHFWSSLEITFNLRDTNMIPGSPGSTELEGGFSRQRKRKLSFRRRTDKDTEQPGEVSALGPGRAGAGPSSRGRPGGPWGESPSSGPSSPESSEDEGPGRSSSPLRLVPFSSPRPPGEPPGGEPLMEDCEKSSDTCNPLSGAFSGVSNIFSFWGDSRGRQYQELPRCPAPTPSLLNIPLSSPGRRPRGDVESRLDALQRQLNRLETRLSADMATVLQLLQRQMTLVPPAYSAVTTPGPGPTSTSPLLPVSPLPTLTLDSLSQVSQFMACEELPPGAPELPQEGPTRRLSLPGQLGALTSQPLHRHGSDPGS
row,Compound,"hERG current change (%, negative = inhibition) at 10uM [%]"
1,CCCOc1ccccc1C(=O)N1CCNC(=O)C1CC(=O)OC(C)C (stereo not shown),0.716
2,CC(SC1=Nc2ccccc2C2CC=NN12)C(=O)NC1(C#N)CCCCC1 (stereo not shown),-19.8
3,CCOC(=O)C1(CCOc2ccccc2)CCN(Cc2cc(OC)ccc2OC)CC1,-73.2
4,COc1ccc(-c2csc(N(CCCN(C)C)C(=O)c3ccccc3C)n2)cc1.Cl,-75.1
5,CC1CCN(CCc2nc3cc(NC(=O)Nc4ccccc4)ccc3n2C)CC1,-44.4
6,Cc1ccc(CNCc2ccc3c(c2)OCO3)cc1,-0.503
7,Cc1cc(C)nc(-n2nc(C)c3c(C(F)F)cc(C)nc32)n1,15.3
8,Cc1ccc(C2NC(=O)NC3=C2CCc2ccccc23)cc1 (stereo not shown),2.59
9,Cc1nn(C)c(C)c1S(=O)(=O)N1CCCC(C(=O)N2CCN(c3ccc(Cl)cc3)CC2)C1 (stereo not shown),-70.4
10,O=c1ccc2cc(S(=O)(=O)N3CCN(c4ccccc4)CC3)ccc2o1,-0.646
11,Cc1cc(/C=C2\SC(=Nc3ccc(N4CCOCC4)cc3)N(C)C2=O)c(C)n1-c1cccnc1,11.3
12,CCC(=O)N1CCN(c2ccc(NC(=O)c3cc4ccccc4o3)cc2Cl)CC1,-67.7
13,COc1cccc(NC(=O)c2cc([N+](=O)[O-])ccc2NCc2cccnc2)c1,-44
14,Nc1c2c(nc3cccc(Cl)c13)N(c1ccccc1)CC2,31.7
15,Nc1nc2c(Cl)ccc(Cl)c2s1,10.7
16,COc1ccc2oc(C(=O)c3ccccc3)c(NC(=O)CN3CCN(C)CC3)c2c1,-59.8
17,COc1cccc(/C=C2/Sc3ccc(C(=O)NCCN4CCCCCC4)cc3NC2=O)c1,-47.3
18,CCc1ccc(NS(=O)(=O)c2cc3[nH]c(=O)c(=O)[nH]c3cc2C)cc1,9.15
19,Cc1occc1-c1nc(-c2ccncc2)no1,-10.4
20,Cc1ccc(C)c(OCc2cc(C(=O)N3CCOCC3)no2)c1,-3.82
21,N#CC1=C(N)OC2=C(C(=O)CC(c3ccco3)C2)C1c1ccc(OCc2c(F)cccc2Cl)cc1 (stereo not shown),-1.84
22,Cl.c1ccc(CN2C3=NCCCN3c3ccccc32)cc1,-57.5

row,Compound,"hERG current change (%, negative = inhibition) at 10uM [%]"
1,COc1ccccc1CNCc1cc(OC)c(OC)cc1OC,-10.3
2,Cc1cc(=O)n2nc(N3CCCC(C(=O)N4CCN(C)CC4)C3)sc2n1 (stereo not shown),-7.39
3,Clc1ccc(-c2nc3cnccn3c2Nc2ccc3c(c2)OCO3)cc1,-18.4
4,Cc1ccc(NC(=O)CSc2nc3ccccc3c3nc(CCc4c(C)n[nH]c4C)nn23)cc1F,-11.7
5,CCN1CCN(C(CNS(=O)(=O)c2ccccc2)c2cccnc2)CC1 (stereo not shown),-39.2
6,Cc1cc(OCC(=O)N2C[C@H]3C[C@@H](C2)c2cccc(=O)n2C3)c2c(C)cc(=O)oc2c1,10.3
7,C=CCn1c(O)c(C(CC)=Nc2cccc(C(=O)O)c2)c(=O)[nH]c1=O,11.6
8,COc1cccc(CC2(CO)CCCN(C(=O)c3cc[n+]([O-])cc3)C2)c1 (stereo not shown),10.4
9,Cc1ccnc(SCc2cn3c(C)cc(C)nc3n2)n1,-3.93
10,CCOC(=O)Cn1c(=N)n(CCOc2ccc(Br)cc2)c2ccccc21.Cl,-69.5
11,CCOC(=O)N1CCN(CC(O)COc2cc(C)cc(C)c2)CC1.Cl (stereo not shown),-12.7
12,O=C(c1cc(-c2ccc(Cl)c(Cl)c2)on1)N1CCOCC1,-14.1
13,O=C(CC1C(=O)NCCN1Cc1c(F)cccc1Cl)NCCCn1cccn1 (stereo not shown),10.8
14,Cc1ccc2c(C(=O)N3CCN(c4ccccc4)CC3)cc(-c3cccnc3)nc2c1C,4.03
15,COc1ccc(-c2cc(C(F)(F)F)n3nc(C(=O)N4CCN5CCCC5C4)cc3n2)cc1OC (stereo not shown),-64.4
16,CCCCNC(=O)Nc1nnc(-c2ccc(OCC)cc2)o1,10.1
17,Nc1ccc(C2(c3ccc(N)cc3)CCCCC2)cc1,22.1
18,COc1ccc2occ(C(=O)c3ccccc3)c2c1,-15.3
19,CCOC(=O)CSc1nc2sc3c(c2c(=O)[nH]1)CC(C)(C)OC3,0.154
20,CC(=O)Oc1ccc(C(=O)Nc2cccc3c2CCCC3)cc1,10.4
21,Cc1ccc(S(=O)(=O)Nc2c(C(=O)O)[nH]c3ccccc23)c(C)c1,8.39
